D2 PAM-1 = potentiates the human D2 dopamine receptor allosterically; DiscoveRx D2 beta-arrestin cells, luminescence, 90 min; 100% = 57 uM dopamine signal; potentiation, % (test concentration not listed); 360,000 compounds, 0.23% hits; in the data active = potentiation above about 50%
Target sequence (P14416 whole entry, looked up): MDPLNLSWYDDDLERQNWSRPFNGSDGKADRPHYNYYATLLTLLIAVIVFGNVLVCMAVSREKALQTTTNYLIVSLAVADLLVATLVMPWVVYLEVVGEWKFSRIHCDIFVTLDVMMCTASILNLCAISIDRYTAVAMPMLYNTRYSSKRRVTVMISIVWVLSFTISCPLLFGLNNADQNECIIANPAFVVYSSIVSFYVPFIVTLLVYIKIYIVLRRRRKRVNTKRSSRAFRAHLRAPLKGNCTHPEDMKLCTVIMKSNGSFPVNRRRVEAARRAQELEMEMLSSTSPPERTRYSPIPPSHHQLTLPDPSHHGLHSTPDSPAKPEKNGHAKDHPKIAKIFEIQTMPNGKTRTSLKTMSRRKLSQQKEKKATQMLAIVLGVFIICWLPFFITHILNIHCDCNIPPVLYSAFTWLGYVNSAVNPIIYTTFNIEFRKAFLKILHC
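D2 cells co-treated with compound plus 50 nM dopamine (EC20) for 90 min at 37 deg C to detect potentiation. Beta-arrestin recruitment was read as enzyme-fragment luminescence after 1 h at ambient temperature. Full response was set by 57 uM dopamine.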
D2 PAM-2 = positively modulates the human D2 dopamine receptor allosterically; P14416; HEK293 T-REx D2, calcium flux, EC20 dopamine potentiation; potentiation, % at 10 µM; 340,000 compounds, 0.34% hits; AID 485347;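 active = potentiation over 3 SD above the plate norm, cut at about 30% in these data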; note: 0% is about no effect
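Tetracycline-induced HEK293 T-REx cells force-coupled to calcium signalling expressed D2; compounds were pin-added after a 10 s baseline, read kinetically 180 s, then an EC20 dopamine challenge followed with a further 180 s calcium read.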
D2 antagonist = antagonists of human D2 dopamine receptor; P14416; HEK293 TREx D2 cells, calcium flux, dopamine EC80; inhibition, % at 10 µM; 340,000 compounds, 2% hits; AID 485344; in the data active = inhibition above about 30%; inactive = below that, where a call was filed; note: 0% is about no effect
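Measurement of antagonist activity uses fluorescent calcium dye in inducible HEK293 T-REx D2 cells: 10 s baseline, compound addition with 180 s read, EC80 dopamine addition with a further 180 s read.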
D2 ag-1 = D2 dopamine receptor (human) agonism; P14416; HEK293 T-REx D2 cells, calcium flux agonist mode; activation, % at 2 µM; 340,000 compounds, 0.53% hits; AID 485358;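 active = activation over 3 SD above normal in the single-dose calcium agonist read, cut at about 30% in these data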; note: 0% is about no effect
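Tetracycline-induced HEK293 T-REx cells with force-coupled D2 receptor, plated overnight at 30 C, loaded with no-wash calcium dye. After a 10 s baseline, compound was pin-added and calcium flux read kinetically for 180 s; calcium rises flagged agonists.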
D2 ag-2 = human D2 receptor agonism in beta-arrestin assay. activation, % (test concentration not listed). DiscoveRx PathHunter D2 beta-arrestin, luminescence, 90 min; 100% = 57 uM dopamine signal. 360,000 compounds, 0.084% hits; in the data active = activation above about 40%
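Agonist mode: compounds alone added to overnight-plated D2 PathHunter cells for 90 min at 37 C, with 57 uM final dopamine (EC100) defining full response. Beta-arrestin recruitment detected by chemiluminescent reagent, read after 1 h at ambient temperature.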
Active calls of the source: *; x = not tested or not shown. Only some compounds are listed: those with a hit (about 2.4% of all), similar ones and a draw of the others.

SMILES	D2 PAM-1	D2 PAM-2	D2 antagonist	D2 ag-1	D2 ag-2
Cc1ccc(NC(=O)c2ccc(-n3cncn3)c([N+](=O)[O-])c2)cc1	-7	3	-27	1	2
CC(C)c1nn2c(=O)cc(COC(=O)c3cccc(NC(=O)c4cccs4)c3)nc2s1	x	-5	x	13	x
O=S(=O)(Nc1ncn[nH]1)c1ccc2ccccc2c1	18	4	-11	0	-2
O=C(Nc1cccc(Cl)c1)c1nc[nH]c1C(=O)N1CCc2ccccc2C1	-28	-26	56*	-1	-1
O=C1CC(N2CCN(c3ccccc3)CC2)C(=O)N1c1cccc(Br)c1 (configuration not stated)	-4	37*	2	1	-6
Cc1ccc(NC(=O)c2cccs2)cc1NC(=O)c1cccnc1	77*	x	x	x	-1
CCN(CC)C(=O)CSc1nc(O)c(Cc2ccc(OC)cc2)c(=O)[nH]1	-4	15	-25	0	-5
O=C(COC(=O)[C@H](Cc1ccccc1)NC(=O)c1cccs1)Nc1ccccc1C(F)(F)F	-5	-8	4	0	-1
O=C(CNC(=O)c1ccc(Cl)cc1)OCC(=O)c1ccc2c(c1)OCCO2	-11	14	41*	0	-2
Cc1cn(C)c(CC(=O)NCc2ccccc2Cl)c1C(=O)O	x	-15	x	0	x
CCN(CC)S(=O)(=O)c1ccc2c(c1)N(CC(=O)N1CCN(c3cccc(C)c3C)CC1)C(=O)CO2	x	21	x	0	x
Cc1cc(OCC(=O)Nc2sc3c(c2C#N)CC(C)(C)NC3(C)C)c(C(C)C)cc1Cl	-2	7	34*	0	3
c1ccc(-c2ccccc2OCCN2CCCC2)cc1	-25	-22	82*	0	5
CCOC(=O)CC(NC(=O)CCc1c(C)nc2c(c(C)nn2-c2ccc(C)c(C)c2)c1C)c1ccc(C)cc1 (configuration not stated)	x	0	x	1	x
O=C(O)CCc1ccc(-c2ccc(Cl)cc2)n1CC(=O)Nc1ccccc1	-5	36*	-9	-2	-1
CN(C1CCCC1)C1CCN(C(=O)CNC(=O)/C=C/c2ccc(F)cc2)CC1	-3	-3	85*	2	-2
O=C(CN1CCN(c2ccccc2F)CC1)c1c[nH]c2ccccc12	-40	-17	20	0	0
COc1cccc(C(C(=O)NC2CCCC2)N(CCC(C)C)C(=O)CCC(=O)Nc2cc(C)on2)c1 (configuration not stated)	-3	-3	-18	1	-1
Cc1cc(=O)oc2cc(OC(C)C(=O)NC3CCCC3)ccc12 (configuration not stated)	-5	-16	2	1	5
O=C(Cc1ccc(Cl)cc1)Nc1ccc(Br)cc1	-26	-22	44*	0	1
O=S(=O)(c1ccc(F)cc1)N1CCC(N2CCCCCC2)CC1	-13	-8	42*	14	-2
O=C1NC(=O)C(Nc2cccc3ccccc23)S1 (configuration not stated)	63*	4	6	-1	3
CN(CCOc1ccc(F)cc1)Cc1ccccc1	-29	-7	19	-1	-2
COc1ccccc1NC(=O)Cn1c(=O)n(CCc2ccccc2)c(=O)c2c3c(sc21)CN(C(C)=O)CC3	x	4	x	0	x
COc1ccccc1CNC(=O)c1cccc2c1C(=O)N(Cc1cccnc1)C2	-1	31*	-12	-1	-6
COc1ccccc1N1CCN(C2CCCN(S(=O)(=O)c3ccc(C)cc3)C2)CC1 (configuration not stated)	-52	-19	66*	1	-4
CN1CCC(Oc2ccccc2Sc2ccccc2)CC1	-45	-17	32*	1	-3

High-throughput results from PubChem.
